Where a chain is given by its changes, count along the chain named.
Key:
Assay in all cases: PBM; 200 nM protein, PBS
Details in all cases: dsDNA, one strand shown
HOXD13 [1] = molecular target: HOXD13 (Homo sapiens, UniProt P35453 263-343, T313R)
HOXD13 [2] = molecular target: HOXD13 (Homo sapiens, UniProt P35453 263-343)
HOXD13 [3] = molecular target: HOXD13 (Homo sapiens, UniProt P35453 263-343, T313A)
NKX2-6 [4] = molecular target: T1, NKX2-6 (Homo sapiens, UniProt A6NCS4 118-204)
T1 sequence: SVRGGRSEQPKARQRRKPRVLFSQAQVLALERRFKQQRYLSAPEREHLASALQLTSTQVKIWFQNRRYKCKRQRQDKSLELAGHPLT

NKX2-6 [5] = molecular target: T2, NKX2-6 (Homo sapiens, UniProt A6NCS4 118-204, F151L)
T2 sequence: T1 sequence with F34L

SIX6 [6] = molecular target: T3, SIX6 (Homo sapiens, UniProt O95475 114-200, L167V)
T3 sequence: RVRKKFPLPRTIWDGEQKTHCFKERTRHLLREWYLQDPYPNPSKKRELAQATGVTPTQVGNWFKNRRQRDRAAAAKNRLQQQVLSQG

SIX6 [7] = molecular target: T4, SIX6 (Homo sapiens, UniProt O95475 114-200, T165I)
T4 sequence: T3 sequence with T52I, V54L

PROP1 [8] = molecular target: PROP1 (Homo sapiens, UniProt O75360 56-141)
PROP1 [9] = molecular target: PROP1 (Homo sapiens, UniProt O75360 56-141, R99H)
PROP1 [10] = molecular target: PROP1 (Homo sapiens, UniProt O75360 56-141, F88S)
SIX6 [11] = molecular target: T5, SIX6 (Homo sapiens, UniProt O95475 114-200)
T5 sequence: T3 sequence with V54L

VAX1 [12] = molecular target: VAX1 (Homo sapiens, UniProt Q5SQQ9 86-172)
VAX1 [13] = molecular target: VAX1 (Homo sapiens, UniProt Q5SQQ9 86-172, T142I)
VAX1 [14] = molecular target: VAX1 (Homo sapiens, UniProt Q5SQQ9 86-172, K157R)
NKX3-2 [15] = molecular target: NKX3-2 (Homo sapiens, UniProt P78367 192-278, P234S)
NKX3-2 [16] = molecular target: NKX3-2 (Homo sapiens, UniProt P78367 192-278)
HOXA4 [17] = molecular target: HOXA4 (Homo sapiens, UniProt Q00056 201-287, W262R)
HOXA4 [18] = molecular target: HOXA4 (Homo sapiens, UniProt Q00056 201-287, R217L)
MSX2 [19] = molecular target: MSX2 (Homo sapiens, UniProt P35548 130-214, R199I)
ALX3 [20] = molecular target: ALX3 (Homo sapiens, UniProt O95076 139-225, N203Q)
HOXA4 [21] = molecular target: HOXA4 (Homo sapiens, UniProt Q00056 201-287)
MSX2 [22] = molecular target: MSX2 (Homo sapiens, UniProt P35548 130-214)
ALX3 [23] = molecular target: ALX3 (Homo sapiens, UniProt O95076 139-225)
ALX3 [24] = molecular target: ALX3 (Homo sapiens, UniProt O95076 139-225, L168Q)
ALX3 [25] = molecular target: ALX3 (Homo sapiens, UniProt O95076 139-225, L168V)
MSX2 [26] = molecular target: MSX2 (Homo sapiens, UniProt P35548 130-214, F161Y)
HOXA4 [27] = molecular target: HOXA4 (Homo sapiens, UniProt Q00056 201-287, W262F)
ALX3 [28] = molecular target: ALX3 (Homo sapiens, UniProt O95076 139-225, N203S)
ALX1 [29] = molecular target: ALX1 (Homo sapiens, UniProt Q15699 118-204, L144V)
ALX1 [30] = molecular target: ALX1 (Homo sapiens, UniProt Q15699 118-204, L144R)
ALX1 [31] = molecular target: ALX1 (Homo sapiens, UniProt Q15699 118-204)
HOXB6 [32] = molecular target: HOXB6 (Homo sapiens, UniProt P17509 132-218, K202E)
HOXB6 [33] = molecular target: HOXB6 (Homo sapiens, UniProt P17509 132-218)
HOXB6 (Homo sapiens, UniProt P17509 132-218), sequence (P17509 132-218): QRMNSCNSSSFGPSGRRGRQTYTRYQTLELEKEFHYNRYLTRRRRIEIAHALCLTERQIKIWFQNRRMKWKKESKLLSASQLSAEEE

HOXA4 (Homo sapiens, UniProt Q00056 201-287, W262R), sequence (Q00056 201-287 W262R): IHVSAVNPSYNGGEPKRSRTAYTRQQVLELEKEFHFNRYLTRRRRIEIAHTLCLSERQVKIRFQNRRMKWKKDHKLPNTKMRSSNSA
HOXA4 (Homo sapiens, UniProt Q00056 201-287, R217L), sequence (Q00056 201-287 R217L): as the sequence (Q00056 201-287 W262R) above, with R17L, R62W counted along it
HOXA4 (Homo sapiens, UniProt Q00056 201-287), sequence (Q00056 201-287): as the sequence (Q00056 201-287 W262R) above, with R62W counted along it
HOXA4 (Homo sapiens, UniProt Q00056 201-287, W262F), sequence (Q00056 201-287 W262F): as the sequence (Q00056 201-287 W262R) above, with R62F counted along it
MSX2 (Homo sapiens, UniProt P35548 130-214), sequence (P35548 130-214): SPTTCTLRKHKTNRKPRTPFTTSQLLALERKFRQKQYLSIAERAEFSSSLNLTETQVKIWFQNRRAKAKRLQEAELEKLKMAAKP
MSX2 (Homo sapiens, UniProt P35548 130-214, R199I), sequence (P35548 130-214 R199I): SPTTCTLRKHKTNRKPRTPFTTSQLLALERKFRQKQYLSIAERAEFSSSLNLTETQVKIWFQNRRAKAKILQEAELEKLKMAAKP
MSX2 (Homo sapiens, UniProt P35548 130-214, F161Y), sequence (P35548 130-214 F161Y): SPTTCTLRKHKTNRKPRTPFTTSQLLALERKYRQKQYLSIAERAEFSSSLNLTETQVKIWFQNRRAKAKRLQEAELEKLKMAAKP
HOXD13 (Homo sapiens, UniProt P35453 263-343, T313R), sequence (P35453 263-343 T313R): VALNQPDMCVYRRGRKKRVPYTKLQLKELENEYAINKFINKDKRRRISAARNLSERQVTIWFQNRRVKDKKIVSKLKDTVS
NKX3-2 (Homo sapiens, UniProt P78367 192-278, P234S), sequence (P78367 192-278 P234S): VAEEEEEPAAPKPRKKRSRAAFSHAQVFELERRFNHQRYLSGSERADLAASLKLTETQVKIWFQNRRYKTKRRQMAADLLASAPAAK
VAX1 (Homo sapiens, UniProt Q5SQQ9 86-172, T142I), sequence (Q5SQQ9 86-172 T142I): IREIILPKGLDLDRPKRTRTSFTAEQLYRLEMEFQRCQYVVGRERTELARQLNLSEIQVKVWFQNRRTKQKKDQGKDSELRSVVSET
ALX1 (Homo sapiens, UniProt Q15699 118-204, L144V), sequence (Q15699 118-204 L144V): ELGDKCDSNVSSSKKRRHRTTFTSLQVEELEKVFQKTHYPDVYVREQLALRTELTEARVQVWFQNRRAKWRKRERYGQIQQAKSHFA
PROP1 (Homo sapiens, UniProt O75360 56-141, R99H), sequence (O75360 56-141 R99H): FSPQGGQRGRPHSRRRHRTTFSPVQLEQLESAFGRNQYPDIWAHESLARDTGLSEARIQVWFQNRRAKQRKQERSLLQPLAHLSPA
NKX3-2 (Homo sapiens, UniProt P78367 192-278), sequence (P78367 192-278): as the sequence (P78367 192-278 P234S) above, with S43P counted along it
ALX3 (Homo sapiens, UniProt O95076 139-225), sequence (O95076 139-225): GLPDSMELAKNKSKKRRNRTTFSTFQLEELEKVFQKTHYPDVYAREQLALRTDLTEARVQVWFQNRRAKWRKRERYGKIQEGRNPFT
PROP1 (Homo sapiens, UniProt O75360 56-141, F88S), sequence (O75360 56-141 F88S): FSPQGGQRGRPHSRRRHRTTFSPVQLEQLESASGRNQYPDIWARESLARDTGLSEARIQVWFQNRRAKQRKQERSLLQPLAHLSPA
HOXB6 (Homo sapiens, UniProt P17509 132-218, K202E), sequence (P17509 132-218 K202E): as the sequence (P17509 132-218) above, with K71E counted along it
ALX1 (Homo sapiens, UniProt Q15699 118-204), sequence (Q15699 118-204): as the sequence (Q15699 118-204 L144V) above, with V27L counted along it
VAX1 (Homo sapiens, UniProt Q5SQQ9 86-172), sequence (Q5SQQ9 86-172): as the sequence (Q5SQQ9 86-172 T142I) above, with I57T counted along it
HOXD13 (Homo sapiens, UniProt P35453 263-343, T313A), sequence (P35453 263-343 T313A): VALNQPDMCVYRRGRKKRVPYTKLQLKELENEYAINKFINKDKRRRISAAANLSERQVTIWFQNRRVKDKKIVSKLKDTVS
ALX3 (Homo sapiens, UniProt O95076 139-225, N203S), sequence (O95076 139-225 N203S): as the sequence (O95076 139-225) above, with N65S counted along it
ALX3 (Homo sapiens, UniProt O95076 139-225, L168Q), sequence (O95076 139-225 L168Q): as the sequence (O95076 139-225) above, with L30Q counted along it
ALX3 (Homo sapiens, UniProt O95076 139-225, N203Q), sequence (O95076 139-225 N203Q): as the sequence (O95076 139-225) above, with N65Q counted along it
ALX3 (Homo sapiens, UniProt O95076 139-225, L168V), sequence (O95076 139-225 L168V): as the sequence (O95076 139-225) above, with L30V counted along it
ALX1 (Homo sapiens, UniProt Q15699 118-204, L144R), sequence (Q15699 118-204 L144R): as the sequence (Q15699 118-204 L144V) above, with V27R counted along it
HOXD13 (Homo sapiens, UniProt P35453 263-343), sequence (P35453 263-343): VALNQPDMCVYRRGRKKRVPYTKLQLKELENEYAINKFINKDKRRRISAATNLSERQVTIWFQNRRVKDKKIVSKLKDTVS
PROP1 (Homo sapiens, UniProt O75360 56-141), sequence (O75360 56-141): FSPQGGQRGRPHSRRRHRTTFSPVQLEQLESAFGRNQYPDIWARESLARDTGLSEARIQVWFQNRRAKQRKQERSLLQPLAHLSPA
VAX1 (Homo sapiens, UniProt Q5SQQ9 86-172, K157R), sequence (Q5SQQ9 86-172 K157R): as the sequence (Q5SQQ9 86-172 T142I) above, with I57T, K72R counted along it

For CCCGACGC, the binding signal (HOXD13 [1]) was 9.45 upbm affinity estimate (log intensity, higher = more binding, comparable within an allelic series), the binding signal (HOXD13 [2]) was 9.26 upbm affinity estimate (log intensity, higher = more binding, comparable within an allelic series) and the binding signal (HOXD13 [3]) was 9.49 upbm affinity estimate (log intensity, higher = more binding, comparable within an allelic series).
In the case of GCCCCGAC, the binding signal (NKX2-6 [4]) is reported as 9.63 upbm affinity estimate (log intensity, higher = more binding, comparable within an allelic series) and the binding signal (NKX2-6 [5]) is reported as 9.35 upbm affinity estimate (log intensity, higher = more binding, comparable within an allelic series).
GCCGGCCC was tested, and the binding signal (NKX2-6 [4]) was 9.25 upbm affinity estimate (log intensity, higher = more binding, comparable within an allelic series) and the binding signal (NKX2-6 [5]) was 9.24 upbm affinity estimate (log intensity, higher = more binding, comparable within an allelic series).
AGATGATA was tested, and the binding signal (SIX6 [6]) was 10.9 upbm affinity estimate (log intensity, higher = more binding, comparable within an allelic series) and the binding signal (SIX6 [7]) was 10.9 upbm affinity estimate (log intensity, higher = more binding, comparable within an allelic series).
With CAGATATC the binding signal (SIX6 [6]) was 10.8 upbm affinity estimate (log intensity, higher = more binding, comparable within an allelic series).
CCGAGAGG was tested, and the binding signal (PROP1 [8]) was 6.47 upbm affinity estimate (log intensity, higher = more binding, comparable within an allelic series), the binding signal (PROP1 [9]) was 6.52 upbm affinity estimate (log intensity, higher = more binding, comparable within an allelic series) and the binding signal (PROP1 [10]) was 6.64 upbm affinity estimate (log intensity, higher = more binding, comparable within an allelic series).
With ATACTAAC the binding signal (SIX6 [11]) was 10.1 upbm affinity estimate (log intensity, higher = more binding, comparable within an allelic series).
With CGCGCGCG the binding signal (VAX1 [12]) was 7.34 upbm affinity estimate (log intensity, higher = more binding, comparable within an allelic series), the binding signal (VAX1 [13]) was 7.38 upbm affinity estimate (log intensity, higher = more binding, comparable within an allelic series) and the binding signal (VAX1 [14]) was 7.37 upbm affinity estimate (log intensity, higher = more binding, comparable within an allelic series).
In the case of CAGCCTCC, the binding signal (NKX3-2 [15]) is reported as 10.7 upbm affinity estimate (log intensity, higher = more binding, comparable within an allelic series) and the binding signal (NKX3-2 [16]) is reported as 10.7 upbm affinity estimate (log intensity, higher = more binding, comparable within an allelic series).
GGCCCGGA was tested, and the binding signal (HOXA4 [17]) was 9.72 upbm affinity estimate (log intensity, higher = more binding, comparable within an allelic series), the binding signal (HOXA4 [18]) was 9.68 upbm affinity estimate (log intensity, higher = more binding, comparable within an allelic series) and the binding signal (MSX2 [19]) was 9.48 upbm affinity estimate (log intensity, higher = more binding, comparable within an allelic series). For the same sequence, the binding signal (ALX3 [20]) was 7.72 upbm affinity estimate (log intensity, higher = more binding, comparable within an allelic series), the binding signal (HOXA4 [21]) was 9.79 upbm affinity estimate (log intensity, higher = more binding, comparable within an allelic series) and the binding signal (MSX2 [22]) was 9.31 upbm affinity estimate (log intensity, higher = more binding, comparable within an allelic series). For the same sequence, the binding signal (ALX3 [23]) was 7.7 upbm affinity estimate (log intensity, higher = more binding, comparable within an allelic series), the binding signal (ALX3 [24]) was 7.72 upbm affinity estimate (log intensity, higher = more binding, comparable within an allelic series) and the binding signal (ALX3 [25]) was 7.71 upbm affinity estimate (log intensity, higher = more binding, comparable within an allelic series). For the same sequence, the binding signal (MSX2 [26]) was 9.46 upbm affinity estimate (log intensity, higher = more binding, comparable within an allelic series), the binding signal (HOXA4 [27]) was 9.78 upbm affinity estimate (log intensity, higher = more binding, comparable within an allelic series) and the binding signal (ALX3 [28]) was 7.75 upbm affinity estimate (log intensity, higher = more binding, comparable within an allelic series).
GACTCCGC was tested, and the binding signal (HOXA4 [17]) was 9.83 upbm affinity estimate (log intensity, higher = more binding, comparable within an allelic series), the binding signal (HOXA4 [18]) was 9.81 upbm affinity estimate (log intensity, higher = more binding, comparable within an allelic series) and the binding signal (ALX1 [29]) was 6.29 upbm affinity estimate (log intensity, higher = more binding, comparable within an allelic series). For the same sequence, the binding signal (ALX1 [30]) was 6.35 upbm affinity estimate (log intensity, higher = more binding, comparable within an allelic series), the binding signal (HOXA4 [21]) was 9.59 upbm affinity estimate (log intensity, higher = more binding, comparable within an allelic series) and the binding signal (ALX1 [31]) was 6.25 upbm affinity estimate (log intensity, higher = more binding, comparable within an allelic series). For the same sequence, the binding signal (HOXA4 [27]) was 9.87 upbm affinity estimate (log intensity, higher = more binding, comparable within an allelic series).
In the case of AGGGCGGG, the binding signal (HOXA4 [17]) is reported as 9.85 upbm affinity estimate (log intensity, higher = more binding, comparable within an allelic series), the binding signal (HOXA4 [18]) is reported as 9.99 upbm affinity estimate (log intensity, higher = more binding, comparable within an allelic series) and the binding signal (MSX2 [19]) is reported as 9.58 upbm affinity estimate (log intensity, higher = more binding, comparable within an allelic series). For the same sequence, the binding signal (HOXA4 [21]) was 10 upbm affinity estimate (log intensity, higher = more binding, comparable within an allelic series), the binding signal (MSX2 [22]) was 9.55 upbm affinity estimate (log intensity, higher = more binding, comparable within an allelic series) and the binding signal (MSX2 [26]) was 9.62 upbm affinity estimate (log intensity, higher = more binding, comparable within an allelic series). The binding signal (HOXA4 [27]) was 10.1 upbm affinity estimate (log intensity, higher = more binding, comparable within an allelic series).
In the case of CATTAACG, the binding signal (HOXA4 [17]) is reported as 10.6 upbm affinity estimate (log intensity, higher = more binding, comparable within an allelic series), the binding signal (HOXB6 [32]) is reported as 9.9 upbm affinity estimate (log intensity, higher = more binding, comparable within an allelic series) and the binding signal (HOXA4 [18]) is reported as 11.8 upbm affinity estimate (log intensity, higher = more binding, comparable within an allelic series). The binding signal (HOXA4 [21]) was 13.6 upbm affinity estimate (log intensity, higher = more binding, comparable within an allelic series), the binding signal (HOXA4 [27]) was 11.4 upbm affinity estimate (log intensity, higher = more binding, comparable within an allelic series) and the binding signal (HOXB6 [33]) was 11.6 upbm affinity estimate (log intensity, higher = more binding, comparable within an allelic series).

From PMC11006913
